Records with an inconclusive call do not appear. Activity calls are given as the source filed them. Unless noted, calls come from the whole dose curve; as a rule, active = well fitted curve in the direction sought with a large enough effect in the repeat runs; inconclusive = weak or mixed curves; inactive = no such curve, though single readings can be large; an effect the other way counts as inactive or inconclusive.
Assays:
[1] = qHTS assay to identify small molecule agonists of the retinoic acid receptor (RAR) signaling pathway (AID 1159553); note: potency is the fitted concentration of half-maximal effect
Outline: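 6 hr compound exposure (DMSO vehicle) of overnight-plated C3RL4 RARE-luc cells at 37 C; luminescence quantified after 30 min RT with luciferase reagent.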

[2] = molecular target: Luciferin 4-monooxygenase (Photinus pyralis) (UniProt P08659); assay: qHTS assay to identify small molecule inhibitors of firefly luciferase (AID 1224835); note: nearly all actives have a fitted effect of over 25% in size; note: potency is the fitted concentration of half-maximal effect
Outline: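 Biochemical qHTS: compounds run as interplate titrations against purified firefly enzyme, with D-luciferin and ATP each at its KM concentration. Light output recorded by CCD imaging.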

[3] = qHTS assay to identify small molecule agonists of the constitutive androstane receptor (CAR) signaling pathway - cell viability counter screen (AID 1224836); note: series mostly up to about 92 µM; nearly all actives have a fitted effect of over 45% in size
Outline: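 Multiplexed viability check: HepG2-CYP2B6-hCAR cells, 15-point compound dosing, 0.75 uM PK11195 final, 23 h at 37 C, CellTiter-Fluor fluorescence.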

[4] = molecular target: Nuclear receptor subfamily 1 group I member 3 (Homo sapiens) (UniProt Q14994); assay: qHTS assay to identify small molecule antagonists of the constitutive androstane receptor (CAR) signaling pathway (AID 1224838);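 note: HepG2 cells stably expressing hCAR with CYP2B6 luciferase reporter stimulated by CITCO; nearly all actives have a fitted effect of over 40% in size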
Outline: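 Human hepatoma HepG2 cells expressing hCAR and a CYP2B6 promoter (2.2 kb) luciferase construct; compound titration (15 points) with 50 nM CITCO final, 24 h at 37 C/5% CO2; luminescence via ONE-Glo after 30 min at room temperature.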

[5] = molecular target: Nuclear receptor subfamily 1 group I member 3 (Homo sapiens) (UniProt Q14994); assay: qHTS assay to identify small molecule agonists of the constitutive androstane receptor (CAR) signaling pathway (AID 1224839); note: nearly all actives have a fitted effect of over 15% in size; note: potency is the fitted concentration of half-maximal effect;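 for activation: HepG2 cells stably carrying human CAR and a CYP2B6 luciferase reporter; series mostly up to about 92 µM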
Outline: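 Using human hepatoma HepG2 cells engineered with hCAR and a CYP2B6-2.2kb reporter, 15-concentration compound series were incubated 24 h alongside PK11195 at 0.75 uM final, with luminescence quantified afterwards.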

[6] = qHTS assay to identify small molecule antagonists of the estrogen related receptor signaling pathway with the pleiotropic PPARgamma coactivator (PGC) from Tox21 10K library - cell viability counter screen (AID 1224840; active = well fitted cell-killing curve with a large enough effect in the repeat runs, not every such curve was filed as active; note: nearly all actives have a fitted effect of over 40% in size)
Outline: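 Seeded PGC/ERR cells (2,000/well, 6 h, 37 C/5% CO2) get compound by pin tool; 17.5 h incubation at 37 C; CellTiter-Fluor added, 30 min, fluorescence measured.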

[7] = qHTS assay to identify small molecule agonists of the estrogen related receptor signaling pathway with the pleiotropic PPARgamma coactivator (PGC) from Tox21 10K library (AID 1224842); note: nearly all actives have a fitted effect of over 15% in size; note: potency is the fitted concentration of half-maximal effect
Outline: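 PGC/ERR reporter cell line, 2,000 cells per well, incubated 6 h at 37 C before 23 nL compound in DMSO was added. After 18 h at 37 C, One-Glo luminescence read following 30 min at room temperature.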

[8] = molecular target: Thyrotropin receptor (Homo sapiens) (UniProt P16473); assay: qHTS assay to identify small molecule agonists of the thyroid stimulating hormone receptor (TSHR) signaling pathway (AID 1224843; calls by dose curve; note: nearly all actives have a fitted effect of over 45% in size)
Outline: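 HEK293/TSHR, 800 cells/well; cpd 30 min RT; add cAMP-d2 + anti-cAMP-cryptate, 1 h RT; fluorescence read on plate reader. 15-pt titration, n=3.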

[9] = qHTS assay to identify small molecule agonists of the hypoxia (HIF-1) signaling pathway - cell viability counter screen (AID 1224844; calls by dose curve; note: nearly all actives have a fitted effect of over 50% in size; note: potency is the fitted concentration of half-maximal effect)
Outline: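 HRE-bla ME-180; 0.5% dFBS; cpd 17 h, 37C, 5% CO2; CellTiter-Glo lum., 30 min RT, post-FRET read, same wells.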

[10] = qHTS assay to identify small molecule agonists of H2AX (AID 1224845; active = well fitted activation curve with a large enough effect in the signal ratio in the repeat runs, not every such curve was filed as active; the % refers to the signal ratio)
Outline: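 Wild-type CHO-K1 cells, plated overnight, exposed 3hr at 37C to 15 concentrations (0.76% DMSO final). Lysed, then HTRF anti-pH2AX (S139) cryptate and anti-H2AX-d2 antibodies, 24 hr room temperature; 665/620 nm emission read.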

[11] = qHTS assay to identify small molecule antagonists of the estrogen related receptor (ERR) signaling pathway - cell viability counter screen (AID 1224818); note: series mostly up to about 46 µM
Outline: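 Compounds dissolved in DMSO were applied to ERR cells seeded at 2,000 per well 6 h earlier. Cell viability followed 17.5 h later via 30-min CellTiter-Fluor fluorescence.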

[12] = qHTS assay to identify small molecule antagonists of the estrogen related receptor (ERR) signaling pathway (AID 1224819; note: nearly all actives have a fitted effect of over 50% in size; note: potency is the fitted concentration of half-maximal effect)
Outline: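 Compounds dissolved in DMSO were pin-transferred onto ERR cells that had been plated 6 h earlier, and cells were then incubated 18 h at 37 C; signal was luciferase luminescence via One-Glo.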

[13] = qHTS assay to identify small molecule agonists of the estrogen related receptor (ERR) signaling pathway (AID 1224820); note: potency is the fitted concentration of half-maximal effect
Outline: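 Luminescence readout (One-Glo, 30 min RT) from NTP-supplied ERR cell line exposed to compounds for 18 h at 37 C. Cells seeded 2,000 per well and pre-incubated 6 h before pin-tool compound transfer.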

[14] = test system: estrogen-related receptor alpha (ERRalpha) with PGC-1alpha coactivator, human; assay: qHTS assay to identify small molecule antagonists of the estrogen related receptor signaling pathway with the pleiotropic PPARgamma coactivator (PGC) (AID 1224821; calls by dose curve; note: nearly all actives have a fitted effect of over 50% in size; note: potency is the fitted concentration of half-maximal effect)
Outline: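 PGC/ERR reporter cells; 6 h pre-incubation 37 C/5% CO2; pin-tool compound in DMSO, 18 h 37 C; One-Glo added, 30 min RT; luminescence read. qHTS antagonist mode.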

[15] = qHTS assay to identify small molecule antagonists of the estrogen related receptor signaling pathway with the pleiotropic PPARgamma coactivator (PGC) cell viability counter screen (AID 1224822; note: series mostly up to about 46 µM)
Outline: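 Counter screen for cell viability: PGC/ERR cells, 6 h pre-incubation after plating, 17.5 h compound exposure at 37 C, fluorescence from CellTiter-Fluor after 30 min.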

[16] = qHTS assay to identify small molecule antagonists of the estrogen related receptor (ERR) signaling pathway from Tox21 library - cell viability counter screen (AID 1224834); note: potency is the fitted concentration of half-maximal effect; nearly all actives have a fitted effect of over 30% in size
Outline: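 Seeded ERR cells were rested 6 h at 37 C/5% CO2 before compounds, positive and negative controls or DMSO were added. Incubation continued for 17.5 h, and viability was then quantified by CellTiter-Fluor fluorescence.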

[17] = qHTS assay to identify small molecule agonists of the estrogen related receptor signaling pathway with the pleiotropic PPARgamma coactivator (PGC) (AID 1224823); note: potency is the fitted concentration of half-maximal effect
Outline: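 Luminescence readout (One-Glo, 30 min RT) from PGC/ERR cell line treated 18 h at 37 C with pin-tool-delivered DMSO compound solutions; cells plated 6 h before dosing. Quantitative HTS format.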

[18] = qHTS assay to identify small molecule antagonists of the constitutive androstane receptor (CAR) signaling pathway - cell viability counter screen (AID 1224837); note: series mostly up to about 92 µM; nearly all actives have a fitted effect of over 45% in size
Outline: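 To flag cytotoxic false antagonists, HepG2 hCAR/CYP2B6-2.2kb cells were treated 23 hr with 15-concentration compound series and 50 nM CITCO at 37 C/5% CO2; CellTiter-Fluor fluorescence was the measured end point.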

[19] = qHTS assay to identify small molecule antagonists of the estrogen related receptor signaling pathway with the pleiotropic PPARgamma coactivator (PGC) from Tox21 10K library (AID 1224841; call rule not given here; note: series mostly up to about 92 µM; actives are mostly falling curves and most rising ones were filed inactive; nearly all actives have a fitted effect of over 50% in size)
Outline: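 Test chemicals dissolved in DMSO were applied to pre-incubated (6 h) PGC/ERR cells at 2,000 cells/well for an 18 h, 37 C treatment; reporter luminescence was then read using One-Glo.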

Measured: Potency

Thyrotropin receptor (Homo sapiens), sequence (P16473 whole entry, looked up): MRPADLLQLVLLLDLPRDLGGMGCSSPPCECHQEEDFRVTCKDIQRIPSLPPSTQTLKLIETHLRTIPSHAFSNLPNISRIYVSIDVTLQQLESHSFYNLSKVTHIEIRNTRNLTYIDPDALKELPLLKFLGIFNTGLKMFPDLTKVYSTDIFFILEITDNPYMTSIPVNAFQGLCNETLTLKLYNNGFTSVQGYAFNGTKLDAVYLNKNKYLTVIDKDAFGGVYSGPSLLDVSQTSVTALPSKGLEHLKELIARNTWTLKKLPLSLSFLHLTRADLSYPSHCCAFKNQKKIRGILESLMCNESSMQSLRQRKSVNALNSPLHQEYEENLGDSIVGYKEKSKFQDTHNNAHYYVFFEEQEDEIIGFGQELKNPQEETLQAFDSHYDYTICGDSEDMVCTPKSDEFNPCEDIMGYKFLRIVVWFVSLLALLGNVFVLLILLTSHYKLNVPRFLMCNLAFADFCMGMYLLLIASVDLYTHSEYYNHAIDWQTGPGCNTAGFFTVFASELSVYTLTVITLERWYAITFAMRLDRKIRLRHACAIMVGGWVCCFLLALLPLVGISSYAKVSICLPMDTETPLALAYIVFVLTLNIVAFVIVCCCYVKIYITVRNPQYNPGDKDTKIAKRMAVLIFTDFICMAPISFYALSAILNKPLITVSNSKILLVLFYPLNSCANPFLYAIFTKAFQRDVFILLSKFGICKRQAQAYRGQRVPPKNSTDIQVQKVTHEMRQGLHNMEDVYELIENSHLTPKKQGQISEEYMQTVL
Nuclear receptor subfamily 1 group I member 3 (Homo sapiens), sequence (Q14994 whole entry, looked up): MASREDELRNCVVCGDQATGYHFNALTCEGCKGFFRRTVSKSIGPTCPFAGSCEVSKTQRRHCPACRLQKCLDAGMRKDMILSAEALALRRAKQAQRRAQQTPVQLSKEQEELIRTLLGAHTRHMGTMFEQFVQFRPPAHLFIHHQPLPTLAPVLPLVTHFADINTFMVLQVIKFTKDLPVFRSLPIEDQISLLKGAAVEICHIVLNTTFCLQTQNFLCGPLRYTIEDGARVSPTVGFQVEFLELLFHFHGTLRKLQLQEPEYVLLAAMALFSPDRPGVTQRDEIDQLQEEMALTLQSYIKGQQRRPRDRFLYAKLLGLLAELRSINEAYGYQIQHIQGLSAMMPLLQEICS
Luciferin 4-monooxygenase (Photinus pyralis), sequence (P08659 whole entry, looked up): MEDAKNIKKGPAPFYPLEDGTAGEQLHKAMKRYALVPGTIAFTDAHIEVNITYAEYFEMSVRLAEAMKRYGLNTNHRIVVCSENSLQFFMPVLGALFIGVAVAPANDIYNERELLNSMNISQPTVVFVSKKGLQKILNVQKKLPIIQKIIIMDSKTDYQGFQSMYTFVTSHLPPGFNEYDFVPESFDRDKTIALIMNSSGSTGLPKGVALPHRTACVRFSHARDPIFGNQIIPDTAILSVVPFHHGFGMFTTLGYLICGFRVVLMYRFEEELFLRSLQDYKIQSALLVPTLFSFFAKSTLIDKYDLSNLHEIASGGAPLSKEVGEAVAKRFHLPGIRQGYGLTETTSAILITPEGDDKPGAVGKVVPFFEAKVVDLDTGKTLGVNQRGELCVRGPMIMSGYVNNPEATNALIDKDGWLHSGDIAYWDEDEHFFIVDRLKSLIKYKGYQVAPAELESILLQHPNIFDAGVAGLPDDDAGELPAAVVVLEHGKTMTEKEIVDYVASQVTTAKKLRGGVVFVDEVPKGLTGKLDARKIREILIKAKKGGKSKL

C=CCc1cc(S(=O)(=O)c2ccc(O)c(CC=C)c2)ccc1O
inactive: [1] | [2] | [3] | [4] | [5] | [6] | [7] | [8] | [9] | [10]

N.N.N.N.N.N.N.N.N.N.N.N.N.N.O.O.[Cl-].[Cl-].[Cl-].[Cl-].[Cl-].[Cl-].[Ru+4].[Ru+5].[Ru+5]
inactive: [11]

CN1[C@@H](CC(=O)c2ccccc2)CCC[C@H]1C[C@H](O)c1ccccc1
inactive: [11] | [12] | [13] | [14] | [15]

O=C(CCCCCCCCc1cccnc1)N1CCC(C=C(c2ccccc2)c2ccccc2)CC1
active: [16] 54.5 µM | [9] 13.8 µM
inactive: [1] | [2] | [7] | [10]

Brc1ccc([C@H]2CN3CCSC3=N2)cc1
inactive: [11] | [12] | [13] | [14] | [15]

CCCOC(=O)c1ccc(O)cc1
active: [1] 54.5 µM | [2] 89.4 µM | [5] 54.5 µM | [7] 10.9 µM
not listed: [13] | [16]
inactive: all other assays above

CCCCCCCCCCCCCCCCC(C(=O)O)C(O)(CC(=O)O)C(=O)O (stereo not given)
not listed: [9] | [11] | [12] | [13] | [14] | [15] | [16] | [17]
inactive: all other assays above

NCCCCN=C(N)N
inactive: [11] | [12] | [13] | [14] | [15]

Cc1cc(NC(=O)Nc2ccc3c(ccn3C)c2)sn1
active: [13] 10.2 µM
inactive: [11] | [12] | [14] | [15]

CCOC(=O)C12CC1/C(=N/O)c1ccccc1O2 (stereo not given)
inactive: [11] | [12] | [13] | [14] | [15] | [17]

O=S(=O)(c1cccc2c(I)cccc12)N1CCCNCC1
inactive: [11] | [12] | [13] | [14] | [15] | [17]

N[C@H](C(=O)O)c1cc(O)cc(O)c1
inactive: [11] | [12] | [13] | [14] | [15] | [17]

CNC(=O)[C@H]1O[C@@H](n2cnc3c(NCc4ccc(N)cc4)ncnc32)[C@H](O)C1O (stereo not given in full)
inactive: [11] | [12] | [13] | [14] | [15]

O=C(O)C1CCNCC1
inactive: [11] | [12] | [13] | [14] | [15] | [17]

Cn1c(=O)c2[nH]c(-c3ccccc3)nc2n(C)c1=O
inactive: [11] | [12] | [13] | [14] | [15]

O=c1cc(-c2ccccc2F)[nH]c2cc3c(cc12)OCO3
inactive: [11] | [12] | [13] | [14] | [15]

CCCn1c(=O)[nH]c(=O)c2[nH]cnc21
inactive: [11] | [12] | [13] | [14] | [15] | [17]

CCCCCCCCCC(=O)NC(CN1CCOCC1)[C@H](O)c1ccccc1 (stereo not given in full)
active: [12] 17.4 µM
inactive: [11] | [13] | [14] | [15]

NC(=O)c1cccc(N)c1
inactive: [11] | [12] | [13] | [14] | [15]

Cc1ccc([N+](=O)[O-])cc1S(=O)(=O)N(C)C
inactive: [11] | [12] | [13] | [14] | [15]

CN(CCCOc1ccc(Cc2ccccc2)cc1)CCC(=O)O
inactive: [11] | [12] | [13] | [14] | [15] | [17]

CCCCC#Cc1nc(NC)c2ncn([C@@H]3O[C@H](CO)[C@@H](O)C3O)c2n1 (stereo not given in full)
inactive: [11] | [12] | [13] | [14] | [15]

CC(C)NC[C@H](O)c1ccc(O)c(O)c1
inactive: [11] | [12] | [13] | [14] | [15] | [17]

CC(C)(C=O)Cc1cc(C(C)(C)C)c(O)c(C(C)(C)C)c1
inactive: [11] | [12] | [13] | [14] | [15] | [17]

Fc1cccc(/C=N/N=C/c2cccc(F)c2)c1
active: [13] 15.5 µM | [17] 12.3 µM
inactive: [11] | [12] | [14] | [15]

N=C(N)SCCc1cnc[nH]1
inactive: [11] | [12] | [13] | [14] | [15]

Nc1ncnc2c1nc(Sc1ccc(Cl)cc1)n2[C@H]1OC2COP(=O)(O)O[C@@H]2C1O (stereo not given in full)
inactive: [11] | [12] | [13] | [14] | [15]

NCCNS(=O)(=O)c1cccc2c(Cl)cccc12
inactive: [11] | [12] | [13] | [14] | [15] | [17]

C=CCNc1ncnc2ccc(Br)cc12
inactive: [11] | [13] | [15]
active: [12] 9.44 µM | [14] 10.2 µM

NC(=O)C1=CN(C2OC(COP(=O)(O)OP(=O)(O)OC[C@H]3O[C@@H](n4cnc5c(N)ncnc54)[C@H](OP(=O)(O)O)C3O)C(O)C2O)C=CC1 (stereo not given in full)
inactive: [11] | [12] | [13] | [14] | [15]

Reference: PubChem BioAssay (Tox21)
